From PubChem BioAssay (Tox21)
Several values for one entry are separate records, joined by “and”; a condition that tells them apart may be missing. Equal values may be shown once. Inconclusive results are not listed. Where a call stands in place of a potency, no number is given. Activity calls are given as the source filed them. The call rests on the fitted dose curve; in most records, active means well fitted inhibition curve with a large enough effect in the signal ratio in the repeat runs (not every such curve was filed as active); inconclusive means weak or mixed curves, or effect the other way; inactive means no such curve, though single readings can be large or run the other way; the % refers to the signal ratio.

Target: Glucocorticoid receptor (Homo sapiens) (UniProt P04150)
Sequence (P04150 whole entry, looked up): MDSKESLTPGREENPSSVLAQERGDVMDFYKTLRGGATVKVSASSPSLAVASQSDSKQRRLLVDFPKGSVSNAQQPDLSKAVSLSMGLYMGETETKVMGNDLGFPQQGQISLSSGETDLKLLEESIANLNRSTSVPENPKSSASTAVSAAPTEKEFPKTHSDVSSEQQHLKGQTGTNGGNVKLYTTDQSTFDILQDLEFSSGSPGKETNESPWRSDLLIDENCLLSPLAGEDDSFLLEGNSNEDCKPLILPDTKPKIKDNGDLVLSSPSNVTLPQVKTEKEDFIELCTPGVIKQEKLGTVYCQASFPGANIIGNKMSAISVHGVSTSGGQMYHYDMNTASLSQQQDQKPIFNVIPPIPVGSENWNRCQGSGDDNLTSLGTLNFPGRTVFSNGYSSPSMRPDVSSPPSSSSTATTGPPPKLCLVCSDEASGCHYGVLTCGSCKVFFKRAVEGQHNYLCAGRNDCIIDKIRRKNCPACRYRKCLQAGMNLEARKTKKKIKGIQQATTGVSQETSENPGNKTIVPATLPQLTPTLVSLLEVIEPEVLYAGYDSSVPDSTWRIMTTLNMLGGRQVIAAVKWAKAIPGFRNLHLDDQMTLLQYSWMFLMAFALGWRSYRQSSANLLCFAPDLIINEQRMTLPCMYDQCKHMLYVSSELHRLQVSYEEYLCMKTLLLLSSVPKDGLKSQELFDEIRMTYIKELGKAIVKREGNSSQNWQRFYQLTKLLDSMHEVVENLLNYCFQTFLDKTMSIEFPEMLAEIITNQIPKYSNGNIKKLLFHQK
Experiment: qHTS assay to identify small molecule antagonists of the glucocorticoid receptor (GR) signaling pathway (AID 720692)
Conditions: GR-bla HeLa, beta-lactamase FRET ratio, dexamethasone-stimulated, 18 h; series mostly up to 58.5 µM
Excerpt: U.S. Tox21 Program National Center for Advancing Translational Sciences [NCATS] NIH Chemical Genomics Center [NCGC] U.S. Environmental Protection Agency [EPA] National Institutes of Environmental Health Sciences [NIEHS] National Toxicology Program [NTP] U.S. Food and Drug Administration [FDA] Tox21 Assay Overview: The Glucocorticoid receptor (GR) is one of the members of the nuclear receptor family of ligand-dependent transcription factors. GR plays a critical role in carbohydrate, protein and lipid metabolisms and programmed cell death. CellSensor GR-bla HeLa cell line (Invitrogen) contains a beta-lactamase reporter gene under the control of the glucocorticoid response element stably integrated into HeLa cells, a cervical cancer cell line that expresses glucocorticoid receptor. The activation of the reporter gene under culture conditions can be detected by fluorescence intensity. This cell line has been used to screen the Tox21 10K compound library and to identify the compounds that inhibit the GR signaling.
Tox21 Assay Protocol Summary: The GR-bla HeLa cells were dispensed at 1500 cells/5 ul/well in 1536-well black wall/clear bottom plates using a Multidrop Combi (ThermoFisher Scientific, Waltham, MA) dispenser. After the assay plates were incubated at a 37 C/5% CO2 incubator for 4 hours, 23 nL of compounds dissolved in DMSO, positive controls or DMSO only was transferred to the assay plate by a pintool station (Kalypsys, San Diego, CA), followed by addition of 1 uL of dexamethasone (5 nM, final concentration in the well). The plates were incubated at 37 C for 18 hours. After 1 uL of LiveBLAzerTM B/G FRET substrate was added using a Flying Reagent Dispenser (Aurora Discovery, San Diego, CA), the plates were incubated at room temperature for 2 hours, and fluorescence intensity was measured by an Envision plate reader (PerkinElmer, Shelton, CT).
Potency means the concentration at half of the fitted maximal effect.

| SMILES | Potency |
| --- | --- |
| c1ccc2c(c1)CCCC2 | inactive |
| C[C@]12CC[C@H](O)CC1=CC[C@@H]1[C@@H]2CC[C@]2(C)C(=O)CC[C@@H]12 | 43.7 µM (active) and 43.6 µM (active) |
| COP(=S)(OC)Oc1ccc(SC)c(C)c1 | inactive |
| N#Cc1cccc(C#N)c1 | inactive |
| OCCCCO | inactive |
| O=[N+]([O-])c1cc([As](=O)(O)O)ccc1O | inactive |
| Nc1nc(N)nc(NC2CC2)n1 | inactive |
| Cl/C=C/Cl | inactive |
| CC(C)(C)C(=O)CCl | inactive |
| CN(C)CCC#N | inactive |
| Clc1cnc(Oc2ccc(Oc3ncc(Cl)cc3Cl)cc2)c(Cl)c1 | inactive |
| O=C(O)C(Br)Br | inactive |
| Cc1cccc(N)c1C | inactive |
| FC(F)(F)c1ccc(Cl)cc1 | inactive |
| Cc1cccc(C)c1N | inactive |
| CCOC(=O)CC(SP(=O)(OC)OC)C(=O)OCC (stereo not given) | inactive |
| O=C/C=C/c1ccccc1 | inactive |
| ClC(Cl)c1ccccc1 | inactive |
| CN1C(=O)CCS(=O)(=O)C1c1ccc(Cl)cc1 (stereo not given) | inactive |
| Sc1ccccc1 | inactive |

| SMILES | Potency |
| --- | --- |
| O=[N+]([O-])c1ccc(Cl)c(Cl)c1 | inactive |
| CN(C)C(=O)Cl | inactive |
| CNC(=O)O/N=C/C(C)(C)S(C)(=O)=O | inactive |
| CCOP(=S)(OCC)Oc1ccc([N+](=O)[O-])cc1 | inactive |
| Cc1ccc(N=C=O)cc1N=C=O | inactive |
| ClCCOCCCl | inactive |
| OCC(O)CCl (stereo not given) | inactive |
| C=C(C)C(=O)OCC(CC)CCCC (stereo not given) | inactive |
| CC[N+](=O)[O-] | inactive |
| OC[C@@H](O)[C@H]1O[C@@H]2O[C@H](C(Cl)(Cl)Cl)O[C@@H]2[C@H]1O | inactive |
| CNCC(O)c1ccc(O)cc1 (stereo not given) | inactive |
| CCOc1ccc(N)cc1 | inactive |
| C=CC#N | inactive |
| CC12CC1(C)C(=O)N(c1cc(Cl)cc(Cl)c1)C2=O (stereo not given) | inactive |
| CCCCC(CC)C(=O)Cl (stereo not given) | inactive |
| C=CC(=O)OCC(CC)CCCC (stereo not given) | inactive |
| CNC(=O)O/N=C/C(C)(C)SC | inactive |
| Cc1ccc(O)c(C)c1 | inactive |
| Cc1cccc(C)c1NC(=O)CN1CCCC1=O | inactive |
| COP(=S)(OC)SCN1C(=O)c2ccccc2C1=O | inactive |
